Laboratory results from PubChem BioAssay (NCI).
About 79,000 compounds went through this panel and 15% of them were active in at least one assay; those are over-represented in the sample as a whole. Cut-off read from the data, not from the text of the source: active = growth inhibition above about 70%; inactive = the rest.

Columns and labels:
[1] = NCI Yeast Anticancer Drug Screen. Data for the rad50 strain (AID 155);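 note: 0% = growth of vehicle-only cultures of the same strain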; settings: S. cerevisiae rad50 strain growth inhibition; at 50.0 µM; hits give high values
How it was run: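 Inhibition values express reduced yeast growth in compound-treated cultures relative to vehicle-treated controls.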

[2] = NCI Yeast Anticancer Drug Screen. Data for the mec2-1 strain (AID 157); settings: S. cerevisiae mec2-1 strain, at 50.0 µM, hits give high values
How it was run: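 Using mec2-1 yeast: add compound, measure growth, express inhibition versus vehicle-treated cultures.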

[3] = NCI Yeast Anticancer Drug Screen. Data for the sgs1 mgt1 strain (AID 161);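 note: 0% = growth of cultures given vehicle only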; settings: S. cerevisiae sgs1 mgt1 strain, at 50.0 µM, hits give high values
How it was run: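 Compounds are added to genetically altered yeast, and growth is compared with cultures given vehicle alone to give percent inhibition.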

[4] = NCI Yeast Anticancer Drug Screen. Data for the cln2 rad14 strain (AID 165);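 note: 0% = growth equal to vehicle treated cultures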; settings: S. cerevisiae cln2 rad14 strain, at 50.0 µM, hits give high values
How it was run: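 Yeast strain cln2 rad14, bearing defects in cell cycle control and DNA repair, serves as the test system; values reflect growth inhibition compared with vehicle.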

[5] = NCI Yeast Anticancer Drug Screen. Data for the bub3 strain (AID 167); settings: S. cerevisiae bub3 mutant strain, at 50.0 µM, hits give high values
How it was run: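 Steps: expose the mutant yeast strain to compound; grow alongside vehicle-treated cultures; measure growth; express inhibition against the vehicle cultures.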

[6] = NCI Yeast Anticancer Drug Screen. Data for the mlh1 rad18 strain (AID 175); settings: S. cerevisiae mlh1 rad18 strain growth inhibition; at 50.0 µM; hits give high values
How it was run: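 Steps: expose repair-defective yeast to compound; measure growth; express inhibition against vehicle-treated controls.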

Measured: growth inhibition

O=C(Cc1ccccc1)NC(CSCc1ccccc1)C(=O)O (stereo unspecified)
inactive: [1] 9.85% | [2] 19.2% | [3] -15% | [4] -39.1% | [5] 10.8% | [6] 40.2%

CC(C)C(O)C[N+](=O)[O-] (stereo unspecified)
inactive: [1] 66.3% | [2] 6.8% | [3] 20.3% | [4] 6.25% | [5] 13.6% | [6] 16.6%

COc1c(Cl)cc([N+](=O)[O-])cc1Cl
inactive: [1] -3.5% | [2] 0.15% | [3] 3.1% | [4] -34.7% | [5] -18.5% | [6] -12.4%

O=C(O)c1ccn(-c2cccc(-n3ccc(C(=O)O)n3)n2)n1
inactive: [1] -1.05% | [2] -17.1% | [3] 2.25% | [4] -47.7% | [5] -15.4% | [6] -7.1%

CO[C@H]1C[C@H]2CC[C@@]1(C)C2(C)C
inactive: [1] 8.85% | [2] 12.6% | [3] 3.7% | [4] -18.9% | [5] 0.4% | [6] -5.55%

O/N=C/c1ncccc1C1OCCO1
inactive: [1] 9.45% | [2] -0.55% | [3] -2.35% | [4] 9.8% | [5] -6.7% | [6] 14.7%

O=C1CCC(=O)c2cc(Br)ccc2N1
inactive: [1] 25.8% | [2] 11.8% | [3] 2.85% | [4] 13% | [5] 46.2% | [6] 23.1%

COc1ccc(C2OCCCO2)cc1
inactive: [1] 13.5% | [2] -19.1% | [3] -6.45% | [4] -34.4% | [5] -27.4% | [6] 4.45%

Nc1c(N=Nc2ccc(S(=O)(=O)O)cc2)cc2c3c(cccc13)CC2
inactive: [1] 11.3% | [2] 2.35% | [3] 20.6% | [4] 8.65% | [5] -39.5% | [6] 2.4%

COCCNC(=O)C(C)O (stereo unspecified)
inactive: [1] 1.7% | [2] 3.95% | [3] -4.9% | [4] 19.2% | [5] 17.1% | [6] 6.15%

COc1ccc(C2=C(Cl)c3cc(OC)c(OC)cc3C2Cl)cc1OC (stereo unspecified)
inactive: [1] 41.5% | [2] 18.6% | [3] 21.9% | [4] 26.9% | [5] -6.15% | [6] 17.4%

O=C(O)/C(=C\c1ccccc1[N+](=O)[O-])c1ccc(C(F)(F)F)cc1
inactive: [1] 4% | [2] -15.9% | [3] 1.95% | [4] 7.1% | [5] 10.7% | [6] -18.9%

CSCCNC(=O)CS(=O)(=O)c1ccc(C)cc1
inactive: [1] 3.35% | [2] -11.4% | [3] 5.25% | [4] 20.2% | [5] 7.95% | [6] 17.4%

COc1ccc(CCN2C(=O)C(=O)N(c3ccc([N+](=O)[O-])cc3)C2=O)cc1OC
inactive: [1] 22.6% | [2] 1.45% | [3] -13.3% | [4] 8.6% | [5] 0.95% | [6] 8.55%

NC(=O)C1CCCCC1C(N)=O (stereo unspecified)
inactive: [1] -15% | [2] -20.1% | [3] -25.6% | [4] -29.5% | [5] -27.8% | [6] -15.3%

N#CC1=C(S)N(C2OC(CO)C(O)C(O)C2O)C(c2ccccc2)=CC1c1ccco1 (stereo unspecified)
inactive: [1] 36.1% | [2] 13% | [3] 4.85% | [4] -12.4% | [5] -3% | [6] 27.6%

CC(=O)OC(OC(C)=O)c1cccc2ccccc12
inactive: [1] 3.05% | [2] -9.3% | [3] -5.8% | [4] -15.9% | [5] 16.9% | [6] -3.9%

O=CC(O)C(O)C(O)C(O)COC1OC(CO)C(O)C(O)C1O (stereo unspecified)
inactive: [1] 22.6% | [2] -11.7% | [3] 21.2% | [4] 8% | [5] 23% | [6] 11.1%

CC(C)(C)NCC1CCCC1
inactive: [1] 0.55% | [2] -1.5% | [3] 2.4% | [4] -22.9% | [5] -11.4% | [6] -3.8%

CCOc1nc(N)nc(C)c1N=Nc1ccccc1OC
inactive: [1] 12.7% | [2] 9.05% | [3] 14.4% | [4] 35.9% | [5] 11.5% | [6] 13.5%

O=C(/C=C/c1ccco1)CCN1CCOCC1
inactive: [1] 8.15% | [2] -4.6% | [3] 24.8% | [4] -44.1% | [5] -7.25% | [6] 13.8%

CCOC(=O)C1=C(SC)SC(C(=O)OCC)C2C=C(C)C=CN12 (stereo unspecified)
inactive: [1] -5.2% | [2] -19.4% | [3] -10.7% | [4] 5.05% | [5] -32.9% | [6] 3.75%

O=C(COc1ccc(Cl)c(Cl)c1)NCc1cccc([N+](=O)[O-])c1
inactive: [1] 4.9% | [2] -15.8% | [3] -8.4% | [4] 2.2% | [5] 14.9% | [6] 34%

COc1cc2c(cc1OC)C1Cc3ccc(OC)c(OC)c3C[N+]1([O-])CC2 (stereo unspecified)
inactive: [1] -24.9% | [2] -16.8% | [3] -6.95% | [4] 9.6% | [5] -15.6% | [6] -3.2%

CC(=O)Nc1ccc(N=Nc2c(C)nn(C(=N)N)c2C)cc1
inactive: [1] -5.45% | [2] -8.55% | [3] 0.45% | [4] 0.6% | [5] -4.2% | [6] 9%

CCC(CC)c1ccc2ccccc2c1
inactive: [1] -22.2% | [2] 1% | [3] -11.6% | [4] -19.6% | [5] -6.55% | [6] -11.4%

O=C(O)c1cc(C(=O)O)cc(N2C(=O)c3ccccc3C2=O)c1
inactive: [1] 1.45% | [2] -30.4% | [3] -22.4% | [4] 39.3% | [5] -6.1% | [6] 0.5%

C=C(Cl)/C(=C\Cl)CCC(Cl)C(C)C (stereo unspecified)
inactive: [1] 19.6% | [2] 15.2% | [3] 3.1% | [4] 29.1% | [5] -15.3% | [6] 4.25%

CCc1cccc(C)c1NC(=O)C(=O)CC(=O)CS(=O)(=O)c1ccc(C)cc1
inactive: [1] -13.4% | [2] -15.2% | [3] -6% | [4] -0.8% | [5] -8.8% | [6] 12.5%

COc1ccc(NC(=O)C(=O)c2c(O)c3ccc(O)cc3oc2=O)c([N+](=O)[O-])c1
inactive: [1] 14.4% | [2] 9.95% | [3] 1% | [4] 3.95% | [5] -2.85% | [6] -6.1%

CC1CCC2N(C1)CC1C3(O)CC4(O)C(CCC5C(=O)C(O)CCC54C)C3(O)CC(O)C1(O)C2(C)O (stereo unspecified)
inactive: [1] 5.5% | [2] -26.9% | [3] -10.8% | [4] 10.9% | [5] -9.1% | [6] -7.7%

CCOC(=O)C(CC)N1C(=O)c2ccccc2S1(=O)=O (stereo unspecified)
inactive: [1] -16.1% | [2] -10.5% | [3] -12.4% | [4] 48.2% | [5] 33.5% | [6] -12.6%

O=C(O)CCSC1(SCCC(=O)O)CCCCC1
inactive: [1] -23.9% | [2] -17.9% | [3] -8.55% | [4] -3.25% | [5] -9% | [6] -23.6%

CC(=O)OCCOCNC(=S)N/N=C/c1cc([N+](=O)[O-])ccc1O
inactive: [1] 25.9% | [2] -2.75% | [3] 15.6% | [4] 42% | [5] 10.7% | [6] -0.05%

COc1ccc(-c2c([O-])oc(-c3ccccc3)[n+]2C)cc1
inactive: [1] 17.8% | [2] -18.4% | [3] -6.2% | [4] 7.3% | [5] 3.1% | [6] -4.1%

O=[N+]([O-])c1ccc(N=NC(=S)NNc2ccccc2)cc1
inactive: [1] 38.9% | [2] 0.65% | [3] 39.5% | [4] -3.35% | [5] 20.2% | [6] 23.5%

CC(=O)OC12C(C)=C(C)C(=O)N1c1ccccc1N2C(C)=O (stereo unspecified)
inactive: [1] -20.8% | [2] 2.55% | [3] 6.7% | [4] 15.9% | [5] 6.15% | [6] 11.1%

CCCCCCC(O)CCCCCCCCCCCO (stereo unspecified)
inactive: [1] 41.5% | [2] -15.4% | [3] 1.05% | [4] -43% | [5] 10.2% | [6] 15.5%

O=C(C[n+]1cccc2ccccc21)c1ccc(F)cc1
inactive: [1] -0.05% | [2] -10.3% | [3] 18.1% | [4] 17% | [5] 10.2% | [6] -3%

COc1ccc2ccc3cccnc3c2n1
inactive: [1] 45.2% | [2] 22.1% | [3] 40.9% | [4] -2.35% | [5] 26.2% | [6] 2%

CC(=O)OCCOCNC(=S)N/N=C/c1ccc([N+](=O)[O-])s1
inactive: [1] 35.4% | [2] -5.2% | [3] 23.9% | [4] 32.5% | [5] 2.7% | [6] 12.6%
